Bioassay records deposited in PubChem BioAssay by several laboratories.
Ins promoter up = MIN6 insulin promoter up-regulation | z-score at 5 µM | 190,000 compounds, 0.3% hits | MIN6 insulin promoter-GFP reporter, high-content imaging; active compounds read high;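 active = z-score above 3 at 5 µM with at least 500 cells counted in the well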
WT yeast gro inh = growth inhibition of WT yeast, mitochondrial fusion screen; mitochondrial fusion phenotypic screen, WT strain; inhibition, % at 10 µM; 190,000 compounds, 2.1% hits; AID 1362; in the data active = inhibition above about 58%; tested in S. cerevisiae
ROMK primary = modulates human ROMK potassium channel activity. Tet-inducible ROMK, thallium flux fluorescence; actives lie on both sides. B-score at 10 µM. 130,000 compounds, 2% hits;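 active = signal ratio slope over the read window, or its plate-corrected B-score, at least 3 SD from the plate mean, either direction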;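 also: B-score of the F/F0 ratio slope over 7 to 12 s after thallium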
Cl transport mod = modulators of human KCC2 chloride dependent transport. Q9H2X9. 190,000 compounds, 2.2% hits. KCC2 cells, thallium flux FluoZin-2 fluorescence. AID 1456. B-score of Tl+ flux slope (higher = more flux/activation; lower = inhibition) at 10 µM;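 active = thallium flux slope and its plate-corrected score both differing from the plate sample mean at a set confidence after two filtering rounds, in either direction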;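 also: slope of fluorescence scaled to starting intensity during 10 to 20 s after thallium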
Insulin prom inh = TRM-6 insulin promoter activity inhibition; TRM-6 cells (human fetal islet line), insulin promoter-eGFP reporter, imaging; reporter expression induced with tamoxifen; inhibition, % at 2 µM; 130,000 compounds, 0.9% hits;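 active = inhibition above the mean plus 3 SD, with well images judged a real hit on visual review, cut at about 60% in these data, passing the limit was not always enough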
Lmaj promast = inhibitors of Leishmania major promastigote growth. Leishmania major promastigotes, resazurin fluorescence viability. inhibition, % at 10 µM. 200,000 compounds, 9% hits. AID 1063; in the data active = inhibition above about 50%;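 also: promastigotes grown with compound for 44 hours at 28 °C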
The depositor's hits bear a star; i = inactive; u = inconclusive; x = not tested or not shown. Hits are enriched below; roughly 12% of the tested compounds scored in any of these assays.

SMILES | Ins promoter up | WT yeast gro inh | ROMK primary | Cl transport mod | Insulin prom inh | Lmaj promast
COc1ccccc1CN1C(=O)c2ccccc2C1C(=O)NC1CCC(C)CC1 (centres undefined) | -0.17 | 8.8 | 0.593 | -0.658 | 0.0 | 6.9
Cc1cc(C)cc(N(CC(=O)NCc2ccco2)C(=O)CCC(=O)Nc2nccs2)c1 | 0.37 | -0.7 | 0.135 | -0.836 | -3.7 | 77.7*
CCCCNC(=O)C1=C(N)C(C(=O)Nc2ccc(C)c(S(=O)(=O)N3CCCCC3)c2)SC1=Nc1ccc(C)cc1C (centres undefined) | -0.21 | 60.2* | 0.005 | -0.00406 | 17.1 | -24.6
CCOC(=O)c1ccc(NC(=O)CSc2nnc(CNC(=O)c3c(F)cccc3Cl)o2)cc1 | -0.21 | -8.1 | -0.172 | x | 6.9 | -5.2
Cc1ccc2cc(C#N)c(NCCNC(=O)C3CCC3)nc2c1C | 0.39 | 0.9 | -1.24 | -2.61 | x | 15.7
CCc1ccccc1Nc1nc2ccccc2n1C(C)C | 0.19 | 1.7 | -0.202 | 1.03 | x | 36.1
O=C(NCC1CCCN(Cc2cccc(C(F)(F)F)c2)C1)c1ccc(F)cc1 (centres undefined) | x | 9.3 | -0.188 | -0.705 | x | 80.4*
CN(C)CCCNc1ccc(-c2nn(C)c(=O)c3ccccc23)cc1[N+](=O)[O-] | -0.62 | -1.2 | -0.986 | -0.327 | 11.8 | 100.2*
CC(=O)C(N=Nc1ccccc1)(Sc1nnc(-c2ccccc2)n1-c1ccccc1)C(C)=O | x | 78.5* | x | -1.22 | -38.0 | 18.9
O=C(CN1CCN(c2ccccc2)CC1)Nc1ccccc1C(F)(F)F | 0.59 | 4.0 | x | x | 87.9* | -1.0
Cc1cccc(-n2c(C)cc(/C=C3\C(=N)N4N=C(CC(C)C)SC4=NC3=O)c2C)c1 | 0.45 | 2.4 | 0.322 | 0.679 | 27.6 | 58.6*
CC1CN(CC(O)COC2CCC(C(C)(C)C)CC2)CC(C)O1 (centres undefined) | 0.25 | -22.8 | 0.435 | -0.407 | x | 89.8*
COc1ccc(CCNC(=O)c2ccc(Cl)c(S(=O)(=O)N(C)c3ccccc3)c2)cc1 | 2.34 | 11.1 | -2.14 | -1.34 | -16.2 | 98.1*
COc1ccc(N=Nc2[nH]c3ccc(C)cc3c2O)cc1 | -0.29 | -10.3 | 0.0154 | 0.575 | 26.9 | -7.0
COc1cnc(-c2ccccn2)[nH]c1=O | 0.16 | 1.4 | x | 0.149 | 0.0 | -14.7
O=C(COC(=O)c1ccc(Br)o1)NC1CCCCC1 | 0.09 | 9.5 | -0.33 | 0.725 | 0.0 | -1.6
Cc1noc(C)c1COC(=O)c1cccnc1SCC(=O)Nc1ccc2c(c1)OCO2 | -0.58 | -3.8 | -1.24 | -0.012 | x | 1.3
CCOc1cc(/C=N\Nc2nc(Nc3ccccc3)nc(N3CCOCC3)n2)ccc1OC(=O)c1ccco1 | -1.04 | -6.9 | x | -1.42 | x | 87.8*
Cc1cccc(Nc2nc(N)nc(CN3CCN(Cc4ccc5c(c4)OCO5)CC3)n2)c1 | -1.65 | -3.8 | -0.252 | 0.0707 | x | 19.1
O=[N+]([O-])c1ccc(Sc2nnnn2-c2ccccc2)nc1 | -1.05 | 24.6 | 0.104 | -0.638 | x | 81.9*
CCOC(=O)C1CCN(CCC(=O)Nc2ccccc2)CC1 | x | -15.5 | -0.682 | 0.00666 | 11.6 | 79.1*
Cc1cc(OCCCn2ccnc2)ccc1C(C)C | 0.09 | 56.2 | -0.648 | 0.214 | -15.4 | 99.3*
COc1cccc(Nc2nc3ccccc3c(=O)[nH]2)c1 | -0.45 | -0.6 | -2.21 | 0.318 | x | 4.0
O=C1c2cccc3c(N4CCCCC4)ccc(c23)C(=O)N1c1ccccn1 | 0.23 | -7.9 | x | x | x | 30.8
CC#CC[N+](C)(C)CCCCCCCCCCCC | u | 83.3* | x | 1.28 | u | 100.5*
SMILES | Ins promoter up | WT yeast gro inh | ROMK primary | Cl transport mod | Insulin prom inh | Lmaj promast
CCN(CC)c1ccc(/C=C(\C#N)c2nc(-c3cccs3)c(NC(C)=O)s2)cc1 | 16.9* | 11.4 | x | -2.25 | x | 9.5
O=C(Nc1ccc(N2CCOCC2)nc1)c1ccc(F)cc1 | 0.03 | -10.4 | x | 0.457 | 2.3 | -7.6
CC12CCC(C(=O)NC(c3ccccc3)c3ccccc3)(OC1=O)C2(C)C (centres undefined) | 0.62 | 31.7 | -0.162 | 0.374 | 13.3 | 0.8
Cn1c(=O)[nH]c(=O)c2c1nc(CN1CCOCC1)n2Cc1ccc(F)cc1 | -0.2 | 6.2 | x | 0.283 | 50.0 | -4.2
Cc1ccc(-c2nn(-c3ccccc3)cc2NC(=O)CCl)cc1 | 0.27 | -10.3 | 0.00238 | 0.431 | x | 93.3*
CCOC(=O)c1nc(NCCc2ccccc2)sc1C | -0.7 | 24.4 | -0.00656 | -1.76 | 33.3 | 13.0
O=C(Cc1c(O)c2ccccc2[nH]c1=O)NCc1cccc(F)c1 | -0.28 | 3.0 | 0.901 | 0.198 | -17.4 | -3.7
CC(=O)c1sc(NC(=O)c2c(F)cccc2F)nc1C | -0.16 | -3.9 | 0.0528 | -0.348 | 23.3 | 27.2
COc1ccc(-c2cc(C(=O)OCC(=O)NC(C)(C)C)c3ccccc3n2)cc1 | -0.43 | 4.5 | -0.353 | -0.121 | 45.5 | 16.0
CN(C)c1nc(-c2ccccc2)c2cnn(Cc3ccccc3)c2n1 | -1.26 | 28.8 | 0.249 | x | x | 62.9*
CC(NC(=S)Nc1c(Br)cccc1OC(F)F)C(C)(C)C (centres undefined) | -0.41 | 13.2 | -0.156 | 2.11 | 3.5 | 59.9*
CCc1ccc(Nc2cnn(-c3nc4ccccc4s3)c(=O)c2Cl)cc1 | 0.24 | 62.8* | 1.11 | -0.881 | 34.5 | 65.3*
O=C(NN1C(=O)C2C(c3ccccc3)C=CC(c3ccccc3)C2C1=O)c1ccncc1 (centres undefined) | x | 6.3 | -0.493 | -0.0076 | x | 3.0
CC(NC(=O)CCc1nnc(CCCc2ccccc2)o1)c1ccccc1 (centres undefined) | x | -0.7 | 0.016 | -0.491 | x | 76.3*
O=C(O)C(=O)Cc1c[nH]c2ccccc12 | 0.66 | -11.4 | -1.25 | -1.74 | 40.9 | -6.5
COCCOC(=O)c1c(N)n(CCCN2CCOCC2)c2nc3ccccc3nc12 | -0.34 | x | x | 0.552 | x | x
CCCNC(=O)N[C@@H](CCSC)C(=O)OC | 0.31 | -3.2 | -0.604 | 0.656 | 13.9 | -2.5
CCOCCCNC(=S)N1CCCC(c2nc3ccc(C)cc3[nH]2)C1 (centres undefined) | x | 7.2 | 0.754 | -0.935 | -60.0 | 9.6
COc1ccc(-c2nsc(SCC(=O)NCc3ccc4c(c3)OCO4)n2)cc1 | -0.4 | -2.0 | x | 0.0546 | x | 98.8*
Cc1ccccc1NC(=S)N1CCCN(Cc2ccc(F)cc2)C1 | -1.08 | 1.0 | -1.08 | 1.88 | 29.4 | 86.2*
Cc1onc(-c2c(F)cccc2Cl)c1C(=O)NCCc1ccc(S(N)(=O)=O)cc1 | 2.14 | -13.2 | x | 1.34 | 38.5 | 0.2
CCCCCCc1cc2cc(-c3nnc(-c4ccccc4OC)o3)c(=O)oc2cc1O | 8.91* | 33.2 | x | i | -21.9 | 45.1
Cn1c(SCC(=O)N2c3ccccc3Sc3ccccc32)nnc1-c1ccco1 | -0.83 | 11.7 | 0.409 | 0.151 | 23.7 | -0.6
COc1ccc(C(=O)Nc2cc(C)nc3ccccc23)cc1OC | x | 9.9 | x | -0.208 | 3.6 | 8.5
CC1(C)Cc2c(cnn2-c2ccccc2)-c2c1c1ccccc1n2CC(O)CCl (centres undefined) | x | 24.3 | -0.729 | x | 0.0 | 100.4*
COC(=O)c1ccc(NC(=S)NC2CCCCC2)cc1 | 0.51 | 8.3 | -0.945 | x | x | 87.0*
